Data published in PubChem BioAssay AID1259421 (Broad Institute, 2018).
Values joined by “and” are separate entries in the source; they are usually repeats but may differ in a detail not shown here. Equal entries are not always repeated. In all, about 6,400 compounds went through this assay and about 610 (9.5%) were called active. Cut-off read from the data, not from the text of the source: active = activity change below about -70%; inconclusive = no clear call, values can overlap the other calls; inactive = above that. For the sample, actives were picked, then their nearest neighbours and some compounds at random. More than one record can exist for a structure, and the calls need not agree.

Assay: T. gondii ME49Luc in HeLa cells, luciferase assay, 72 h, no IFN-y (AID 1259421)
Conditions: stronger effect = lower value, concentration not given here

Row | SMILES | activity change, negative = inhibition
1 | OC12C3C4CC5C6C4C1C6C(C53)N2CCc1cccc(F)c1 (stereo not given) | 18.7% (inactive) and 6.8% (inactive)
2 | CC(=O)OC[C@]12CCC(C)=C[C@H]1O[C@@H]1[C@H](O)[C@@H](OC(C)=O)[C@@]2(C)[C@@]12CO2 | -82.7% (active)
3 | CO[C@@H]1C(O)[C@H](O[C@H]2CC[C@@]3(C=O)[C@H](CC[C@@H]4[C@@H]3CC[C@]3(C)[C@@H](C5=CC(=O)OC5)CC[C@]43O)C2)OC(C)[C@@H]1O (stereo not given in full) | -73.9% (active)
4 | C(=C\c1ccccc1)/CN1CCN(CCOC(c2ccccc2)c2ccccc2)CC1 | -4.36% (inactive) and -26.8% (inactive) and -5.08% (inactive)
5 | CCCCOC(=O)c1ccccc1C(=O)OCCCC | 3.08% (inactive) and -9.32% (inactive)
6 | Cc1c(N2C(=O)[C@@H]3[C@H](O)CCN3C2=O)ccc(C#N)c1Cl | 8.89% (inactive)
7 | CN(C)[C@@H]1C(=O)C(C(N)=O)C(=O)[C@@]2(O)C(=O)C3C(=O)c4c(O)cccc4[C@](C)(O)[C@H]3C[C@@H]12 (stereo not given in full) | 4.49% (inactive)
8 | Cc1cccc(Cc2cnc[nH]2)c1C | 32.1% (inactive)
9 | CCCCCCN1CCN(c2cccc(Cl)c2)CC1 | 9.58% (inactive)
10 | CCCCCOc1c(OC)ccc2cc(C(=O)NCc3ccc4c(c3)OCO4)c(=O)[nH]c12 | 23.5% (inactive) and -61.7% (inactive)
11 | CC(C)(C)c1cc(C=C(C#N)C#N)cc(C(C)(C)C)c1O | -90.8% (active) and -88.7% (active)
12 | CCC(CO)(C(=O)OC1CC2CCC(C1)[N+]2(C)C)c1ccccc1 (stereo not given) | 0.204% (inactive)
13 | CC(N)Cc1c[nH]c2ccc(OCc3cccs3)cc12 (stereo not given) | 1.64% (inactive) and -1.85% (inactive)
14 | CCC(CO)NC(=O)C1C=C2c3cccc4c3c(cn4C)CC2N(C)C1 (stereo not given) | 0.967% (inactive)
15 | O=Cc1cn(Cc2ccc(Cl)cc2)c2ccccc12 | 3.18% (inactive)
16 | C/C(=C\C(N)C(=O)O)CP(=O)(O)O (stereo not given) | -4.78% (inactive)
17 | C=CCN1CC[C@]2(C)c3cc(O)ccc3CC1[C@@H]2C | 17.7% (inactive)
18 | OC1CC2CCCC(C1)N2Cc1ccccc1 (stereo not given) | 4.85% (inactive)
19 | Cc1ccc2c(c1)C1(CCN(CCc3nc(-c4ccccc4)oc3C)CC1)OC(=O)N2 | 0.534% (inactive) and -16.6% (inactive)
20 | CCCC[N+]1(C)[C@@H]2CC(OC(=O)[C@@H](CO)c3ccccc3)C[C@H]1[C@@H]1O[C@@H]12 (stereo not given in full) | 2.27% (inactive)
21 | Cc1o[nH]c(=O)c1CC(N)C(=O)O (stereo not given) | 3.8% (inactive)
22 | CNCC(O)c1ccc(O)cc1 (stereo not given) | 3.63% (inactive) and 14.9% (inactive)
23 | C[C@]12C=CC(=O)C=C1CCC1C2CC[C@]2(C)C(=O)CCC12 (stereo not given in full) | 3.57% (inactive)
24 | CCC(=O)O[C@H]1CCC2C3CCC4=CC(=O)CC[C@]4(C)C3CC[C@@]21C (stereo not given in full) | -76.8% (active) and -88.9% (active)
25 | CC(=O)N(C)c1cccc(-c2ccnc3c(C(=O)c4cccs4)cnn23)c1 | 42.5% (inactive)
26 | Clc1ccc(C23CNCC2C3)cc1Cl (stereo not given) | 6.45% (inactive)
27 | CC1(C)C2C[C@@H](O)[C@]3(C)C(CC[C@@]4(C)[C@H](c5ccoc5)OC(=O)[C@H]5O[C@]543)[C@@]2(C)[C@@H](O)C[C@H]1O (stereo not given in full) | 4.33% (inactive)

Row | SMILES | activity change, negative = inhibition
28 | C=CC[C@]1(O)CCC2C3CCC4=CC(=O)CCC4=C3C=C[C@@]21C (stereo not given in full) | 11.2% (inactive)
29 | CN1CCC2(c3cccc(O)c3)Cc3nc4ccccc4cc3CC2C1 (stereo not given) | -1.33% (inactive)
30 | O=C1Nc2ccccc2C2(CCN(CCc3ccc(C(F)(F)F)cc3)CC2)O1 | 16.5% (inactive) and 18.9% (inactive)
31 | CC(C)=CCCC1(C)C=Cc2c(O)c3c(c(CC=C(C)C)c2O1)OC12C(=CC4CC1C(C)(C)OC2(CC=C(C)C(=O)O)C4=O)C3=O (stereo not given) | -77.9% (active)
32 | c1ccc2c(c1)[I+]c1ccccc1-2 | -67.1% (inactive) and -88.6% (active)
33 | C[Se]C[C@H](N)C(=O)O | 10.4% (inactive)
34 | COc1cc([C@@H]2c3cc4c(cc3[C@H](OC(C)=O)[C@H]3COC(=O)[C@H]23)OCO4)cc(OC)c1OC | -81.6% (active)
35 | Oc1ccc2c(c1)[C@@]13CCCC[C@@]1(O)[C@@H](C2)N(CC1CCC1)CC3 | 18.4% (inactive)
36 | c1cncc(C2CCCN2)c1 (stereo not given) | 2.36% (inactive)
37 | CCOC(=O)c1ncn2c1C1CCCN1C(=O)c1cc(OC)ccc1-2 (stereo not given) | 4.31% (inactive)
38 | Clc1cccc(SC2CCNCC2)n1 | 18.6% (inactive)
39 | C=C(C)CN1CC[C@]23c4c5ccc(O)c4O[C@H]2c2[nH]c4ccccc4c2C[C@@]3(O)C1C5 | 3.03% (inactive) and 27.5% (inactive)
40 | C[C@]12CC[C@H]3[C@@H](CCC4=CC(=O)CC[C@@H]43)[C@@H]1CC[C@@H]2O | -79.7% (active)
41 | CC(=O)[C@H]1CC[C@H]2[C@@H]3CC[C@H]4C[C@H](O)CC[C@]4(C)[C@H]3CC[C@]12C | 2.36% (inactive)
42 | Cc1ncc(CNC(=O)N(CCCl)[NH2+][O-])c(N)n1 | 18.6% (inactive)
43 | CN1[C@@H]2CC[C@H]1CC(OC1c3ccccc3CCc3ccccc31)C2 (stereo not given in full) | 15.8% (inactive)
44 | C/C(=C/C=C/[C@@H](C)C(=O)O)[C@H]1CN[C@H](C(=O)O)[C@H]1CC(=O)O | 4.56% (inactive)
45 | O=C(CCCN1CCC2(CC1)C(=O)NCN2c1ccccc1)c1ccc(F)cc1 | 2.21% (inactive) and -33.3% (inactive)
46 | NC[C@H](CC(=O)O)c1ccc(Cl)cc1 | 3.97% (inactive)
47 | C[C@]12CC[C@H](O)C[C@H]1CC[C@@H]1[C@@H]2CC[C@]2(C)[C@@](O)(c3ccoc3)CC[C@]12O | 2.9% (inactive)
48 | CNC(=O)Oc1ccccc1OC(C)C | 12.8% (inactive)
49 | C[C@]12CCC3[C@@H](CC[C@@H]4C[C@H](O)CC[C@]34C)[C@@H]1CCC2=O (stereo not given in full) | 8.25% (inactive)
50 | CCC[C@@H]1CC2=CC(=O)CC[C@]2(C)[C@H]2CC[C@@]3(C)[C@@H](CC[C@@]3(O)CCC(=O)O)[C@H]12 | 17.5% (inactive)
51 | CN1CCc2cc3c(cc2C1[C@@H]1OC(=O)c2c1ccc1c2OCO1)OCO3 (stereo not given in full) | 8.11% (inactive)
52 | CCCN1CCO[C@H]2c3cc(O)ccc3OC[C@@H]21 | -9.29% (inactive)
53 | O=C1CN=C(c2cccc(Br)c2)c2oc3ccccc3c2N1 | 22.5% (inactive)
54 | CC1(C)C(=O)C=C[C@@]2(C)C1C(=O)C(=O)[C@]1(C)C2CC[C@@]2(C)[C@H](c3ccoc3)C[C@H]3O[C@]321 (stereo not given in full) | -86.1% (active)

Row | SMILES | activity change, negative = inhibition
55 | CC(=O)[O][Hg][c]1ccccc1 | -50.7% (inactive)
56 | O=C(O)c1ccccn1.O=C(O)c1ccccn1.O=C(O)c1ccccn1.[Cr] | 10.5% (inactive)
57 | COC(=O)NC(=S)Nc1ccccc1NC(=S)NC(=O)OC | 8.42% (inactive) and 11.6% (inactive)
58 | CN1Cc2ccccc2[C@@H]2c3cccc4[nH]cc(c34)C[C@H]21 | -78.9% (active)
59 | N#CC(O[C@@H]1O[C@H](CO[C@@H]2O[C@H](CO)[C@@H](O)[C@H](O)[C@H]2O)[C@@H](O)[C@H](O)[C@H]1O)c1ccccc1 (stereo not given in full) | 19% (inactive)
60 | CC1(C)C2CC(=O)[C@]3(C)C(CC[C@@]4(C)[C@H](c5ccoc5)OC(=O)C5OC543)[C@@]2(C)[C@@H](O)C[C@H]1O (stereo not given in full) | 1.93% (inactive)
61 | C[C@]12CC[C@H]3[C@@H](CCC4=CC(=O)CC[C@@]43C)[C@@H]1CC[C@H]2O | 8.39% (inactive)
62 | CCCCC(CC)COC(=O)c1ccccc1C(=O)OCC(CC)CCCC (stereo not given) | 9.98% (inactive)
63 | C[C@]12CC[C@@H](O)C[C@@H]1CC[C@@H]1[C@@H]2CC[C@]2(C)C(=O)CC[C@@H]12 | 9.11% (inactive)
64 | Oc1ccc2c3c1OC1c4[nH]c5ccccc5c4CC4(O)C(C2)N(CC2CC2)CCC314 (stereo not given) | 6.33% (inactive)
65 | CC[C@H]1CN2CCC1C[C@@H]2[C@@H](O)c1ccnc2ccc(OC)cc12 (stereo not given in full) | 14.8% (inactive) and 8.86% (inactive)
66 | CC(C)CC(NC(=O)C(Cc1ccccc1)NC(=O)CNC(=O)[C@H](C)NC(=O)C(N)Cc1ccc(O)cc1)C(=O)N[C@H](CCCN=C(N)N)C(=O)O (stereo not given in full) | 10.6% (inactive)
67 | CCCCCCCCCCCCC/C=C/[C@@H](O)[C@@H](N)COP(=O)(O)OCC[N+](C)(C)C | -1.29% (inactive)
68 | COc1ccc(/C=C/C(=O)CC(=O)/C=C/c2ccc(OC)c(OC)c2)cc1OC | 2.29% (inactive)
69 | COc1cc2cc(c1Cl)N(C)C(=O)C[C@H](OC(=O)C(C)C)[C@]1(C)O[C@H]1[C@H](C)[C@@H]1C[C@@](O)(NC(=O)O1)[C@H](OC)/C=C/C=C(/C)C2 | -83.8% (active)
70 | N#Cc1ccccc1-c1cc(-c2ccccn2)cn(-c2ccccc2)c1=O | 3.7% (inactive)
71 | C[N+]1(C)CCc2cc3c(cc2[C@H]1C1OC(=O)c2c1ccc1c2OCO1)OCO3 (stereo not given in full) | 9.96% (inactive)
72 | COc1ccc2c(c1)CN(C)CC2c1ccc(Cl)c(Cl)c1 (stereo not given) | 5.02% (inactive)
73 | CCCCCCCCCOc1ccc2[nH]cc(CCN)c2c1 | 7.94% (inactive)
74 | CC(C)[C@@]1(NC(=O)[C@@H]2CC3c4cccc5[nH]cc(c45)C[C@H]3N(C)C2)O[C@@]2(O)[C@@H]3CCCN3C(=O)[C@H](Cc3ccccc3)N2C1=O (stereo not given in full) | -13.7% (inactive)
75 | CCN(CC)CCOC(=O)C(C)(c1ccccc1)c1ccccc1 | 15.3% (inactive)
76 | C#CC1(O)CCC2C3CCC4=CC(=O)CCC4(C)C3CCC21C (stereo not given) | -6.31% (inactive) and -17.5% (inactive)
77 | CN1CCc2cc(Cl)c(O)cc2[C@H]2c3ccccc3CC[C@@H]21 | -4.73% (inactive)
78 | C[C@@H]1C[C@@H]([C@H](O)CC2CC(=O)NC(=O)C2)C(=O)[C@@H](C)C1 | -81.3% (active) and -84.7% (active)
79 | O=C(CS(=O)C(c1ccccc1)c1ccccc1)NO (stereo not given) | 2.69% (inactive)
80 | COc1ccc2c(c1)[C@]13CCCC[C@H]1[C@H](C2)N(C)CC3 | 16.4% (inactive)
